Results published in PubChem BioAssay (NCI).
The panel holds about 79,000 compounds, 15% with a hit somewhere; the sample as a whole holds those more often. The source made the active and inactive calls. Rule as the data show it: active = growth inhibition above about 70%; inactive = the rest.

Columns and labels:
[1] = NCI Yeast Anticancer Drug Screen. Data for the sgs1 mgt1 strain (AID 161);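 also: 0% = growth of cultures given vehicle only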; details: S. cerevisiae sgs1 mgt1 strain, stronger effect = higher value
Method in brief: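 Growth of a repair-deficient yeast mutant was monitored after compound treatment and expressed as inhibition relative to vehicle-treated cultures.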

[2] = NCI Yeast Anticancer Drug Screen. Data for the CLN2oe strain (AID 163);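 also: 0% = growth of vehicle-only control cultures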; details: S. cerevisiae CLN2oe strain, stronger effect = higher value
Method in brief: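 Values reflect how much compound exposure reduced yeast growth, referenced to vehicle-exposed cells. Assay organism is a strain with a defined genetic change affecting cell-cycle control.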

[3] = NCI Yeast Anticancer Drug Screen. Data for the cln2 rad14 strain (AID 165);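 also: 0% = growth equal to vehicle treated cultures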; details: S. cerevisiae cln2 rad14 strain, stronger effect = higher value
Method in brief: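 Relative to vehicle controls, growth inhibition of compound-treated cln2 rad14 yeast was recorded.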

[4] = NCI Yeast Anticancer Drug Screen. Data for the bub3 strain (AID 167); details: S. cerevisiae bub3 mutant strain, stronger effect = higher value
Method in brief: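 In this screen, a yeast mutant lacking normal mitotic checkpoint function is challenged with compound. Relative growth versus vehicle gives the inhibition value.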

[5] = NCI Yeast Anticancer Drug Screen. Data for the wt2 strain (AID 169);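 also: 0% = growth of vehicle-treated yeast cultures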; details: S. cerevisiae wt2 strain growth inhibition, stronger effect = higher value
Method in brief: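 Values express reduction in yeast growth under compound treatment, referenced to vehicle-treated cells.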

[6] = NCI Yeast Anticancer Drug Screen. Data for the mlh1 strain (AID 171);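 also: 0% = growth of vehicle-treated control cultures of the same strain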; details: S. cerevisiae mlh1 strain growth inhibition, stronger effect = higher value
Method in brief: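 Steps: expose the defined-mutant yeast strain to compound; expose a parallel culture to vehicle; measure growth; express compound effect as inhibition relative to the vehicle culture.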

[7] = NCI Yeast Anticancer Drug Screen. Data for the sgs1 strain (AID 173);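 also: 0% = growth of vehicle-only control cultures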; details: S. cerevisiae sgs1 mutant, stronger effect = higher value
Method in brief: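 Treat defined-mutant yeast with compound; measure growth; calculate inhibition relative to vehicle-treated cells.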

[8] = NCI Yeast Anticancer Drug Screen. Data for the mlh1 rad18 strain (AID 175); details: S. cerevisiae mlh1 rad18 strain growth inhibition, stronger effect = higher value
Method in brief: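 Test agents were incubated with a yeast strain of defined genotype (DNA damage repair defect). Inhibition of growth was derived by comparison with vehicle-exposed cultures.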

[9] = NCI Yeast Anticancer Drug Screen. Data for the rad18 strain (AID 177); details: S. cerevisiae rad18 mutant growth inhibition, stronger effect = higher value
Method in brief: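 A genetically defined yeast mutant impaired in DNA damage repair was treated with test compounds, then its growth was measured against cultures receiving vehicle alone.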

[10] = at 5.0 µM (retest, dose inferred, filed as 0.5)
[11] = at 50.0 µM (retest, dose inferred, filed as 5.0)

Measured: growth inhibition

CCS(=O)(=O)[O][Sn]([CH2]C)([CH2]C)[O]S(=O)(=O)CC
active: [4]; [11] 72% | [5]; at 100.0 µM 77% | [8]; [11] 87%
inactive: [1]; [10] 15% | [1]; [11] 69% | [1]; at 50.0 µM 42.2% | [2]; at 1.2 µM -18% | [2]; at 3.7 µM -45% | [2]; at 11.0 µM -33% | [2]; at 33.0 µM -35% | [2]; at 100.0 µM 54% | [3]; [10] 2% | [3]; [11] 32% | [3]; at 50.0 µM 67% | [4]; at 1.2 µM -5% | [4]; at 3.7 µM -9% | [4]; [10] 1% | [4]; at 11.0 µM -8% | [4]; at 33.0 µM -1% | [4]; at 50.0 µM 55.7% | [4]; at 100.0 µM 55% | [5]; at 1.2 µM -32% | [5]; at 3.7 µM -21% | [5]; at 11.0 µM -26% | [5]; at 33.0 µM -4% | [6]; at 1.2 µM 1% | [6]; at 3.7 µM 5% | [6]; at 11.0 µM 16% | [6]; at 33.0 µM 28% | [6]; at 100.0 µM 52% | [7]; at 1.2 µM -4% | [7]; at 3.7 µM -9% | [7]; at 11.0 µM -3% | [7]; at 33.0 µM 7% | [7]; at 100.0 µM 51% | [8]; [10] 44% | [8]; at 50.0 µM 59.6% | [9]; at 1.2 µM -29% | [9]; at 3.7 µM -25% | [9]; at 11.0 µM -17% | [9]; at 33.0 µM -16% | [9]; at 100.0 µM 52%
